# Assay results taken from PubChem BioAssay (NCATS).
# “And” between values parts separate entries of the source, which are not always exact repeats. Identical values can stand only once. Results filed as inconclusive are left out. A call without a number means that no potency is given here. The source made the active and inactive calls. Unless noted, calls follow the shape of the dose curve; as a rule, active = well fitted curve in the direction sought with a large enough effect; inconclusive = small, poorly fitted or top-dose-only effect, or another doubt; inactive = no such curve, though single readings can be large; an effect the other way counts as inactive or inconclusive.
# Tests used:
# [1] = molecular target: Glucocorticoid receptor (Homo sapiens) (UniProt P04150); experiment: GR-GFP Redistribution (AID 450;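 active = compounds whose dose series gives a full or clear partial fitted curve of increased nuclear translocation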; also: potency is read from the fitted curve at half-maximal effect); details: U2OS GR-GFP nuclear translocation, laser cytometry, 2 h
# Sequence of Glucocorticoid receptor (Homo sapiens) (P04150 whole entry, looked up, the tested form may be a part): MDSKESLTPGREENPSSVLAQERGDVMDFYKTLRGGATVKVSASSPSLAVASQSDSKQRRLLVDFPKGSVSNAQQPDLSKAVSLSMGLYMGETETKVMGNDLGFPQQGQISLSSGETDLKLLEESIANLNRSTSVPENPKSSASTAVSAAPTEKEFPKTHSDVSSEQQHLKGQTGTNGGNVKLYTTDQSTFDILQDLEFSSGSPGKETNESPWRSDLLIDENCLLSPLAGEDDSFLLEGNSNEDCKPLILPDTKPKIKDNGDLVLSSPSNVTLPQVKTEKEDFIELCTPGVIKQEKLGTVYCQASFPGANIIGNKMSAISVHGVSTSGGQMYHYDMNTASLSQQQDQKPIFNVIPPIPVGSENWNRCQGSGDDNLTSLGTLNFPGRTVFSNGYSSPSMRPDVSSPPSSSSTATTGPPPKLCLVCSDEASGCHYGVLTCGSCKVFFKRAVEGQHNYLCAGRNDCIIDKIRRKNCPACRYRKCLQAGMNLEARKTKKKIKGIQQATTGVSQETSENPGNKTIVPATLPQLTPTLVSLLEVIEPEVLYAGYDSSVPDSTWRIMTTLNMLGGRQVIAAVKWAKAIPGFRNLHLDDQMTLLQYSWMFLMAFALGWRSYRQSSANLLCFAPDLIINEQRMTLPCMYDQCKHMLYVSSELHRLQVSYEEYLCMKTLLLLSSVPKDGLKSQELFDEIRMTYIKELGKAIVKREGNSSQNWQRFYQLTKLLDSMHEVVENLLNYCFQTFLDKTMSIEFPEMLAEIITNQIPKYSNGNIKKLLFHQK
# [2] = molecular target: Glucocorticoid receptor (Homo sapiens) (UniProt P04150); experiment: GR-EFC Redistribution (AID 451; calls by dose curve; also: potency is read from the fitted curve at half-maximal effect); details: CHO-K1 GR-EFC translocation, beta-gal luminescence, 2 h
# How it was run: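 CHO-K1 cells expressing nuclear EA and GR-ED fragments of b-gal; compounds titrated up to 46 uM final, 2 h at 37 C. GR nuclear translocation read as complemented b-gal luminescence after 1 h RT detection.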
# [3] = molecular target: Mitogen-activated protein kinase 10 (Mus musculus) (UniProt Q61831); experiment: JNK3 AlphaScreen Assay (AID 530; active = well fitted curve in either direction with a large enough effect, not every such curve was filed as active;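 also: kinase came from lysate of stimulated human HepG2 cells; signal reports phosphorylation of biotinylated GST-cJun 1-79 at Ser73 with 10 µM ATP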); details: JNK3 lysate, c-Jun phosphorylation; series mostly up to 57.1 µM
# How it was run: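 HepG2 lysate (IL-1b/TNFa pre-activated) + biotin-GST-cJun 1-79 + anti-pSer73 cJun; cpd titration, 15 min RT; ATP 10 uM start; Tris pH 7.6, MgCl2, DTT, vanadate; beads in EDTA buffer; AlphaScreen.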
# [4] = molecular target: 3',5'-cyclic-AMP phosphodiesterase 4B (Homo sapiens) (UniProt Q07343); experiment: qHTS Assay for Inhibitors of PDE-IV (AID 607; active = well fitted activation curve with a large enough effect in the main read-out, with a control signal flat, not every such curve was filed as active); details: HEK293 ACTOne CNG channel cells, membrane potential fluorescence; series mostly up to 22.9 µM
# Sequence of 3',5'-cyclic-AMP phosphodiesterase 4B (Homo sapiens) (Q07343 whole entry, looked up): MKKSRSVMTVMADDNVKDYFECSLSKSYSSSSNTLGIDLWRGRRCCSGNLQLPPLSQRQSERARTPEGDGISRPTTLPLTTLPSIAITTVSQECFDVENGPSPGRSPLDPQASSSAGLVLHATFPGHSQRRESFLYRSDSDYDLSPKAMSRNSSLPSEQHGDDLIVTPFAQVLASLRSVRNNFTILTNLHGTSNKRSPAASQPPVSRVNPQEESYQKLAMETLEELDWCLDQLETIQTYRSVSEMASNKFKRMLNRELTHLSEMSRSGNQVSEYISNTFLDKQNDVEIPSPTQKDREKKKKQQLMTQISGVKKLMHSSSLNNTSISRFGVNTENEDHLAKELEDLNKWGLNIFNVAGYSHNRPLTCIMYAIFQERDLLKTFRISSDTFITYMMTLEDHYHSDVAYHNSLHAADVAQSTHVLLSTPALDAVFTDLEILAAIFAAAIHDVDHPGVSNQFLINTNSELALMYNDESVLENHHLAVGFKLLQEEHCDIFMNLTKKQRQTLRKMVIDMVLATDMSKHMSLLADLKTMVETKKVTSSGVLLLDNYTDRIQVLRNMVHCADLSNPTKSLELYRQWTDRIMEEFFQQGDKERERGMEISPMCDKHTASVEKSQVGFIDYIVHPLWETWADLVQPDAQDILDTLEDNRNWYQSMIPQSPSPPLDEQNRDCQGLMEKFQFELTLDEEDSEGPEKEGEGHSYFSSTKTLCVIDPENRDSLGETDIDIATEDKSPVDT
# How it was run: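 HEK293 ACTOne cells with CNG channel (1000/well), endogenous PDE4; membrane potential dye, compounds up to 22.9 uM final. Fluorescence Ex 535/Em 590; RO 20-1724 (100 uM final) as reference.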
# [5] = qHTS Assay for Lipid Storage Modulators (AID 1519; calls by dose curve); details: Drosophila S3 cells, BODIPY lipid droplet/cell ratio, laser cytometry, cells loaded with oleic acid
# How it was run: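 Cells seeded at 5,000 per well were treated with compounds over a concentration series and loaded with oleic acid (400 uM, as added). Lipid droplet fluorescence (488 nm excitation, 500-530 nm channel) was read by laser-scanning cytometry and normalized to 20 uM Triacsin C.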
# [6] = molecular target: DNA dC->dU-editing enzyme APOBEC-3G (Homo sapiens) (UniProt Q9HC16); experiment: qHTS for inhibitors of Vif-A3G interactions: Validation (AID 588379); details: Vif-A3G protein interaction assay; series mostly up to 46.1 µM
# Sequence of DNA dC->dU-editing enzyme APOBEC-3G (Homo sapiens) (Q9HC16 whole entry, looked up): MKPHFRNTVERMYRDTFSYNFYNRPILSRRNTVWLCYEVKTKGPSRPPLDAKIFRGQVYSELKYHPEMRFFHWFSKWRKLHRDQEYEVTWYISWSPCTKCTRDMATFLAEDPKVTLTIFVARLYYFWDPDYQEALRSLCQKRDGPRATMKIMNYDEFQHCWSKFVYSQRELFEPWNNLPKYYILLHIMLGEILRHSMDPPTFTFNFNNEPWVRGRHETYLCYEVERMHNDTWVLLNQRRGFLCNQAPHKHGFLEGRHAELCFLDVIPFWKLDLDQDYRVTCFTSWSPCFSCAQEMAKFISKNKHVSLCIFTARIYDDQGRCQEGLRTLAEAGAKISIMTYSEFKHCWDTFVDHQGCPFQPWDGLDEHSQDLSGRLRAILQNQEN
# How it was run: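 Yellow fluorescence (Ex 488, Em 500-530) of Vif-coexpressing HeLa A3G-eYFP cells, scanned by Acumen cytometer, reports blocked A3G degradation. Cells plated at 700/well overnight at 37 deg C before compound addition, then a further overnight compound incubation at 37 deg C.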
# [7] = system: Zika virus NS2B-NS3 protease; experiment: Primary screen GU AMC qHTS for Zika virus inhibitors (AID 1347154); details: Zika NS2B-NS3 unlinked protease, AMC fluorogenic substrate; series mostly up to 54.1 µM; also: nearly all actives have a fitted effect of over 70% in size
# How it was run: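 Unlinked Zika NS2B hydrophilic domain–NS3 protease complex at 25 nM in 10 mM Tris-HCl pH 8.0, 0.01% Tween 20, with an AMC peptide substrate. Fluorescence change (340/450 nm) over 15 min at room temperature, normalized to controls, fitted to 4-parameter Hill.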
# [8] = Counterscreen qHTS for small molecule stabilizers of the endoplasmic reticulum resident proteome: GLuc-NoTag assay (AID 1508627); details: Gaussia luciferase NoTag secretion counterscreen, luminescence, thapsigargin 100 nM for final 4 h; series mostly up to 76.4 µM;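 also: SH-SY5Y cells given compound then 100 nM thapsigargin to empty ER calcium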
# How it was run: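 Counterscreen line: SH-SY5Y-GLuc-NoTag. Seed, 5 h; compound, 19 h; thapsigargin 100 nM, 4 h; 37C/5% CO2. Readout: secreted GLuc luminescence, coelenterazine 0.07x final, no lysis.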
# [9] = AP1 Signaling Pathway (AID 357; active = well fitted curve in either direction with a large enough effect, not every such curve was filed as active); details: ME-180 AP-1-bla reporter, EGF-induced, beta-lactamase ratio, 5 h
# How it was run: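 AP-1-bla ME-180 cells with beta-lactamase reporter under AP-1 response element, stimulated with EC50 EGF; compounds titrated, 5 hours at 37 degrees Celsius. CCF4 read at 460/530 nm ratio; positive and negative modulators judged by AC50.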
# [10] = NFAT Signaling Pathway (AID 444; active = well fitted curve in either direction with a large enough effect, not every such curve was filed as active;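 also: carbachol stimulus at about its EC50 of 1 µM final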); details: Jurkat NFAT-bla M1, carbachol, beta-lactamase ratio, 5 h
# How it was run: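 Jurkat cells with NFAT-driven β-lactamase reporter and co-expressed M1 receptor, stimulated with carbachol (final 1 uM, ~EC50), compound titration, 5 h at 37 °C. CCF4 loaded 1 h at RT; 460/530 nm ratio gave %activity and AC50.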
# [11] = Stat Signaling Pathway (AID 446; active = well fitted curve in either direction with a large enough effect, not every such curve was filed as active;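 also: ME-180 cervical cancer cells given 40 pM IL-6 alongside compound; SIE-controlled beta-lactamase reporter measured as 460/530 nm FRET emission ratio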); details: ME-180 (cervical carcinoma) SIE beta-lactamase reporter, IL-6 stimulated, 5 h
# How it was run: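 Normalization used AC90 stimulation (300 pM IL-6) and AC90 inhibition (125 nM pan-JAK inhibitor at 40 pM IL-6). The underlying signal is SIE-driven beta-lactamase in ME-180 cells after 5 h IL-6 exposure with compound.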
# [12] = qHTS Assay for Identification of Small Molecule Agonists for Thrombopoietin (TPO) Signaling Pathway (AID 917); details: TPO signaling pathway reporter cells, agonist qHTS, stimulated with TPO at its EC50; series mostly up to 38.5 µM
# How it was run: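 Quantitative HTS for pathway activators: compounds were pin-transferred onto IL-3-starved Ba/F3 cells expressing human TPO receptor, TPO was added at its EC50 (26 pM final), and after 24 hrs at 37 C reporter luciferase was measured.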
# [13] = molecular target: Muscarinic acetylcholine receptor M1 (Rattus norvegicus) (UniProt P08482); experiment: qHTS Assay for Antagonists of Acetylcholine Muscarinic M1 Receptor: Kinetic Measurement of Intracellular Calcium Response (AID 943); details: M1-expressing cells, kinetic intracellular calcium fluorescence; series mostly up to 35.3 µM;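 also: Fluo-4 calcium signal as peak divided by basal fluorescence over 4 min; nearly all actives have a fitted effect of over 75% in size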
# Sequence of Muscarinic acetylcholine receptor M1 (Rattus norvegicus) (P08482 whole entry, looked up): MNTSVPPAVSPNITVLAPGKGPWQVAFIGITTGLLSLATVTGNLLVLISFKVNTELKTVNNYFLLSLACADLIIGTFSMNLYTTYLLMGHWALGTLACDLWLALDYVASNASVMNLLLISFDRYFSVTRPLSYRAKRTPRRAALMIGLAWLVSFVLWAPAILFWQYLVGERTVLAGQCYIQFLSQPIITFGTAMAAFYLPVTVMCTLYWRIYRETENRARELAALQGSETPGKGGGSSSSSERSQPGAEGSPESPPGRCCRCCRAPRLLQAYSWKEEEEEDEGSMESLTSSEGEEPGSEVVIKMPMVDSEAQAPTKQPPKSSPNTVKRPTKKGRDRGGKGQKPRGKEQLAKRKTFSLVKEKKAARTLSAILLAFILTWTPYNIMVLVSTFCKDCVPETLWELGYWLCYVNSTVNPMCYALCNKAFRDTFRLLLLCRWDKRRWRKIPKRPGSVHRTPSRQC
# How it was run: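 Quantitative HTS in CHO-M1 (rat receptor) cells: 10 min compound exposure ahead of 100 nM carbachol, Fluo-4 fluorescence followed 4 min, value expressed as peak-to-basal ratio.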
# [14] = molecular target: Muscarinic acetylcholine receptor M1 (Rattus norvegicus) (UniProt P08482); experiment: qHTS Assay for Antagonists of Acetylcholine Muscarinic M1 Receptor: Measurement of IP-One Response (AID 944); details: CHO-M1 cells, IP-One HTRF, antagonist mode; series mostly up to 46.1 µM; also: nearly all actives have a fitted effect of over 75% in size
# How it was run: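 Antagonism was measured as loss of carbachol-driven (EC80) IP1 accumulation in CHO cells carrying rat M1, using a homogeneous IP-One TR-FRET kit read at 620 and 665 nm.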
# [15] = molecular target: Pyruvate kinase (Leishmania mexicana) (UniProt Q27686); experiment: qHTS Validation Assay for Inhibitors of Leishmania Mexicana Pyruvate Kinase (AID 945); details: purified L. mexicana pyruvate kinase, enzyme activity, E451W mutant enzyme; series mostly up to 57.5 µM
# Sequence of Pyruvate kinase (Leishmania mexicana) (Q27686 2-499 E452W): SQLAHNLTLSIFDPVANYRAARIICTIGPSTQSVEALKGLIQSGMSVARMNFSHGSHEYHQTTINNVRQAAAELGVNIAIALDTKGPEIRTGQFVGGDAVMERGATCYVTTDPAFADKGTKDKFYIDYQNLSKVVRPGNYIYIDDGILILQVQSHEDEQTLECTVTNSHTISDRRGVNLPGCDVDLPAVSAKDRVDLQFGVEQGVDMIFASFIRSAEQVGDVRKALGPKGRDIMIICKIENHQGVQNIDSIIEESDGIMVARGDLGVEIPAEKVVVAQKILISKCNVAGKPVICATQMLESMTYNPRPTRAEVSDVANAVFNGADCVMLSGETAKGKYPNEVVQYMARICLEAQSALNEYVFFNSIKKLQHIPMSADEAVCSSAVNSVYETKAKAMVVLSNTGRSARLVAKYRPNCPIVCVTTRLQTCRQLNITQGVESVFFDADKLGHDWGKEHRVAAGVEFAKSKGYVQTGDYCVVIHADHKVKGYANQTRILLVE
# How it was run: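 Pyruvate kinase activity of E451W LmPYK (0.2 nM) was followed as ATP output after 1 h at room temperature with 0.5 mM PEP and 0.1 mM ADP, detected by PKLight luminescence.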
# [16] = molecular target: Pyruvate kinase PKM (Homo sapiens) (UniProt P14618); experiment: qHTS Assay for Activators of Human Muscle Pyruvate Kinase (AID 954; active = well fitted curve in the direction sought with a large enough effect, not every such curve was filed as active); details: purified human muscle pyruvate kinase, luciferase-coupled luminescence, 1 h; series mostly up to 57.5 µM
# Sequence of Pyruvate kinase PKM (Homo sapiens) (P14618 whole entry, looked up): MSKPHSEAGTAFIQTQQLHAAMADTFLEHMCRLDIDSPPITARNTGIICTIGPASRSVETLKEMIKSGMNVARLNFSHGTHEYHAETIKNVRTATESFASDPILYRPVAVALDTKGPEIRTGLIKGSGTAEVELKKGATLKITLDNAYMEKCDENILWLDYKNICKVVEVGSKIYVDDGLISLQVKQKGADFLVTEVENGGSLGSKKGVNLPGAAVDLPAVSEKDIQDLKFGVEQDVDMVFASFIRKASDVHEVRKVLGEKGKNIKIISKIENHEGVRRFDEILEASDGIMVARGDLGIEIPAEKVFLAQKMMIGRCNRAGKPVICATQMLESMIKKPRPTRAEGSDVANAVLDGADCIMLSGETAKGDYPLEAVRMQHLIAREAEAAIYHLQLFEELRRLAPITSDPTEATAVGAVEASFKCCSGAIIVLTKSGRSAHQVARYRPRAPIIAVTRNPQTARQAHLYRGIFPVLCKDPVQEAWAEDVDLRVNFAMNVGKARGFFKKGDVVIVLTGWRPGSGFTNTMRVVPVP
# How it was run: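 Compound pinned into substrate mix (0.5 mM PEP, 0.1 mM ADP), then 0.1 nM PKM2 added; 1 h, RT. Stop/detection luciferase reagent added, luminescence read. Normalized to no-inhibition and no-enzyme or reference-inhibitor controls.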
# [17] = molecular target: alpha-glucosidase (Oryza sativa, rice) (UniProt Q653V4); experiment: Counterscreen for Glucocerebrosidase Inhibitors: qHTS Assay for Rice alpha-Glucosidase at pH 5.0 (AID 997); details: rice alpha-glucosidase enzyme activity; series mostly up to 76.9 µM
# How it was run: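 Endpoint fluorogenic assay at pH 5.0: compounds (0.7 nM to 77 uM) titrated against 4 nM rice enzyme and 400 uM 4-MU-alpha-glucoside for 20 min at room temperature; NaOH/glycine stop, read ex 365/em 440 nm, Hill-fitted AC50.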
# [18] = molecular target: Ubiquitin carboxyl-terminal hydrolase 1 (Homo sapiens) (UniProt O94782); experiment: Inhibitors of USP1/UAF1: Pilot qHTS (AID 504865); details: purified USP1/UAF1, Ub-rhodamine cleavage fluorescence; series mostly up to 114 µM;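 also: rhodamine fluorescence freed from ubiquitin-rhodamine substrate followed over time; top concentration of the series differs between compounds; nearly all actives have a fitted effect of over 35% in size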
# Sequence of Ubiquitin carboxyl-terminal hydrolase 1 (Homo sapiens) (O94782 whole entry, looked up): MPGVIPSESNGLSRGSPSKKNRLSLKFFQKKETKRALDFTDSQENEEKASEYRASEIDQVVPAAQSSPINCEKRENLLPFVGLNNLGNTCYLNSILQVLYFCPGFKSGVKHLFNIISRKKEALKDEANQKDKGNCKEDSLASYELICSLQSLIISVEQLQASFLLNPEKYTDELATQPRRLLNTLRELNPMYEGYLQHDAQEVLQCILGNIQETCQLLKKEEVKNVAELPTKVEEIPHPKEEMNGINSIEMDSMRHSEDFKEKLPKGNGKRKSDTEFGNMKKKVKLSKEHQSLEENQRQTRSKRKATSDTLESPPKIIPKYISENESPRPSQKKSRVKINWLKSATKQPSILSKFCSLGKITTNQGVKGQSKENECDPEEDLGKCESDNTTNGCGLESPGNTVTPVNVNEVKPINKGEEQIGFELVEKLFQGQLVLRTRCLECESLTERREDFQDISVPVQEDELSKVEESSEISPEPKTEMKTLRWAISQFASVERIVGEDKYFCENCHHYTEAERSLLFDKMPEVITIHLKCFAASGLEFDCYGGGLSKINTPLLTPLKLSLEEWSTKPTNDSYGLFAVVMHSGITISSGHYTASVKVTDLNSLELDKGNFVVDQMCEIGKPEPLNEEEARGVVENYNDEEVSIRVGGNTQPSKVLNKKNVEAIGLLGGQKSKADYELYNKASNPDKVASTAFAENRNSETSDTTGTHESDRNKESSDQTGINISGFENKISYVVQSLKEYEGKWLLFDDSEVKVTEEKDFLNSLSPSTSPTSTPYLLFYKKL
# How it was run: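 Kinetic fluorescence assay: 1nM USP1/UAF1, 15 min compound preincubation, then 150nM Ub-Rho; 480/540 nm.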
# [19] = measured here: cell count channel max response
# [20] = measured here: lipid channel max response
structure (smiles),measurement,setting,value
COc1ccc2c3c1O[C@H]1C[C@H](O)C=C[C@@]31CCN(C)C2,Potency,[1],> 46 µM (inactive)
same,Potency,[2],> 46 µM (inactive)
same,Potency,[3],inactive
same,Potency,[4],inactive
same,"activity change, negative = inhibition",[5]; at 57.5 µM (top of the series),3.95% (inactive)
same,max response,[5]; [19],9.55%
same,max response,[5]; [20],14.8%
same,Potency,[6],inactive
same,Potency,[7],inactive
same,Potency,[8],inactive
O=C1N=C(O)CN1/N=C\c1ccc(-c2ccc([N+](=O)[O-])cc2)o1,"activity change, negative = inhibition",[9]; at 17.2 µM (top of the series),-13.8% (inactive)
same,"activity change, negative = inhibition",[9]; at 38 µM (top of the series),-14.1% (inactive)
same,"activity change, negative = inhibition",[10]; at 17.2 µM (top of the series),4.77% (inactive)
same,"activity change, negative = inhibition",[10]; at 38 µM (top of the series),-3.36% (inactive)
same,"activity, negative = inhibition",[11]; at 17.2 µM (top of the series),9.37% (inactive)
same,"activity, negative = inhibition",[11]; at 38 µM (top of the series),-4.41% (inactive)
same,Potency,[1],> 46 µM (inactive) and > 20.6 µM (inactive)
same,Potency,[2],> 46 µM (inactive) and > 20.6 µM (inactive)
same,Potency,[4],inactive
same,Potency,[12],inactive
same,Potency,[13],inactive
same,Potency,[14],inactive
same,Potency,[15],inactive
same,outcome,[16],inactive
same,outcome,[17],inactive
same,"activity change, negative = inhibition",[5]; at 25.7 µM (top of the series),3.41% (inactive)
same,max response,[5]; [19],3.82%
same,max response,[5]; [20],7.61%
same,Potency,[18],inactive
same,Potency,[6],inactive
same,Potency,[7],inactive
same,Potency,[8],inactive
